Compounds with a hit are over-represented: about 2.3% of the library has one in this group of screens.
Tau fibril ThT – inhibitors of human tau fibril formation, thioflavin T binding; recombinant tau K18 P301L, heparin-induced fibrillization, ThT fluorescence; 270,000 compounds, 2.1% hits; P10636; Potency, µM (highest dose often 57.4 µM), usual class: inhibitors; further: nearly all actives have a fitted effect of over 55% in size
Target sequence (P10636 561-689 P618L limits assumed): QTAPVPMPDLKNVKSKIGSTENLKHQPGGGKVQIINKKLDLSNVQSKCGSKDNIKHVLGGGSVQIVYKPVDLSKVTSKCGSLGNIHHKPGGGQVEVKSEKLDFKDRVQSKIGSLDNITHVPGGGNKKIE
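Using a mix of unlabeled (15 uM) and Alexa 594-labeled (0.24 uM) tau K18 P301L, heparin-triggered fibrillization over 6 hr at 37 C was scored by ThT fluorescence.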
Tau fluor counter – counter-screen for tau fibril formation inhibitors | Potency, µM (doses to about 57.7 µM) | 280,000 compounds, 0.93% hits | tau K18 P301L Alexa594 fluorescence, heparin fibrillization; further: nearly all actives have a fitted effect of over 55% in size
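Human tau K18 P301L (15 uM unlabeled, 0.24 uM Alexa 594-labeled) in 100 mM sodium acetate pH 7 with 20 uM heparin, 6 hr at 37 C. ThT 30 uM added, 1 hr ambient; Alexa 594 FP and total fluorescence read at 555/632 nm.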
FBPA coupling cs – inhibits coupling enzyme system, counter-screen for aldolase hits. coupling enzyme system counterscreen, AmpLite Red fluorescence. 290,000 compounds, 0.67% hits. activity change, negative = inhibition, % at 58.2 µM, hits read low; in the data active means activity change below about -30%
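Final compound at 57.5 uM, incubated 10 min at RT with coupling enzyme reagent (glyceraldehyde-3-phosphate), then 20 min with substrate and AmpLite Red detection. Fluorescence read at 525/598 nm; tests interference with the coupling assay, not aldolase inhibition.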
USP1 inh – USP1/UAF1 (human) deubiquitinase inhibition. 390,000 compounds, 0.23% hits. recombinant USP1/UAF1, Ub-Rhodamine cleavage fluorescence. O94782. Potency, µM (doses to about 57.1 µM), actives largely listed as inhibitors; further: nearly all actives have a fitted effect of over 60% in size
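Step one: compound is pinned into 1nM USP1/UAF1 in HEPES pH 7.8 buffer with TCEP. Step two: 15 min room-temperature incubation. Step three: Ub-Rho (150nM final) starts cleavage, tracked by fluorescence over six one-minute reads.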
Tau FP inhib – blocks human tau fibril formation measured by polarization; P10636; K18 P301L tau heparin fibrillization, Alexa594 FP, 6 h; Potency, µM (doses to about 57.7 µM), actives largely listed as inhibitors; 280,000 compounds, 0.39% hits; further: nearly all actives have a fitted effect of over 55% in size
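Quantitative HTS format: compounds meet 15 uM recombinant K18 P301L tau and Alexa 594-tau tracer in 100 mM sodium acetate pH 7; 20 uM heparin triggers fibrillization at 37 C over 6 hr; FP gives the signal.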
Each line names hits and unclear results; the compound was inactive in the other large screens; [ ] = dose if it differs, or a comment. Unless noted, the call rests on the fitted dose curve; in most records, active means well fitted curve in the direction sought with a large enough effect; inconclusive means small, poorly fitted or top-dose-only effect, or another doubt; inactive means no such curve, though single readings can be large; an effect the other way counts as inactive or inconclusive.

N#Cc1cc([N+](=O)[O-])ccc1Oc1cccc(/C=N/NC(=O)c2cccc(Cl)c2)c1	Tau fluor counter inconclusive, FBPA coupling cs -35.5
C/C1=C2N=C(/C=C3N=C(/C(C)=C4\[N-]C(C)(C5N=C1C(C)(CCC(=O)NCC(C)OP(=O)([O-])O[C@H]1C(O)C(n6cnc7cc(C)c(C)cc76)O[C@@H]1CO)C5CC(N)=O)C(C)(CC(N)=O)C4CCC(N)=O)C(C)(CC(N)=O)C\3CCC(N)=O)C(C)(C)C/2CCC(N)=O.[CH2-]C1OC(n2cnc3c(N)ncnc32)C(O)C1O.[Co] (some centres not stated)	Tau fibril ThT 10µM, Tau fluor counter inconclusive, Tau FP inhib 12.6µM (no result: USP1 inh)
Cc1ccc(C(=O)CSC2=NC(N)=C(C#N)C3(CCCCC3)C2C(N)=O)cc1 (configuration not stated)	Tau fibril ThT 25µM, USP1 inh inconclusive, Tau FP inhib inconclusive
CC(=O)N1CCN(C(=S)c2ccc(Cl)cc2)CC1	none
Cc1c(N=Nc2ccc(O)cc2)c(=O)n(-c2ccccc2)n1C	none
CCOc1ccc(-c2ccc(/C=C3/C(=N)N4C(C)=CSC4=NC3=O)o2)c([N+](=O)[O-])c1	Tau fibril ThT 3.16µM, Tau fluor counter inconclusive
COc1ccc(C(=O)NCc2nnc(SCC(=O)NCCc3ccccc3)o2)cc1	none (no result: Tau fibril ThT, Tau fluor counter, FBPA coupling cs, Tau FP inhib)
C#CCSc1nc2sc3c(c2c(=O)n1-c1cccc(OC)c1)CCN(C(C)=O)C3	Tau fibril ThT 25µM, Tau FP inhib inconclusive (no result: FBPA coupling cs)
Cc1[nH]c2ccccc2c1/C=N/Nc1ccc(F)cc1F	Tau fibril ThT 13µM, Tau fluor counter inconclusive (no result: USP1 inh)
CC(C)c1ccc(NC(=O)CN2C(=O)COc3ccc(S(=O)(=O)Nc4ccccc4)cc32)cc1	Tau fluor counter inconclusive, Tau FP inhib inconclusive (no result: FBPA coupling cs)
Oc1nc(Nc2ccc(Cl)cc2Cl)sc1/C=C1\C=Nc2ccccc21	Tau fibril ThT 8.9µM, Tau fluor counter inconclusive
FC(F)(F)c1cccc(NC(=S)NC(c2ccccc2)c2ccccc2)c1	Tau fluor counter inconclusive
COc1ccc(NC(=O)/C(C#N)=C/c2ccc(Br)o2)cc1	Tau fibril ThT inconclusive
CCOC(=O)c1cnn(-c2ccc(OC)cc2)c1C1CCN(C(=O)OC(C)(C)C)CC1	none (no result: FBPA coupling cs)
O=C(O)C/C(=C\c1ccc(N2CCOCC2)c([N+](=O)[O-])c1)c1nc2ccccc2s1	Tau fibril ThT 14.1µM
Cn1c(NNC(=O)/C=C/c2ccc3c(c2)OCO3)cc(=O)n(C)c1=O	FBPA coupling cs -37 (no result: Tau fibril ThT)
CCOC(=O)C1=C(N)n2c(s/c(=C/c3ccco3)c2=O)=C(C(=O)OC)C1c1ccco1 (configuration not stated)	Tau fibril ThT 14.1µM
Cc1ccc(NS(=O)(=O)c2cc([N+](=O)[O-])ccc2NNC(=S)Nc2cccc(Cl)c2)c(C)c1	Tau fibril ThT 10µM, Tau fluor counter 7.94µM[quencher], USP1 inh inconclusive, Tau FP inhib inconclusive
Oc1c(Br)cc(C=Nc2ccc3nc(-c4ccccc4)[nH]c3c2)c(O)c1Br	Tau fibril ThT 4.47µM, Tau fluor counter 4.47µM[quencher], USP1 inh inconclusive, Tau FP inhib inconclusive
COc1ccc(N=C2NC(=O)/C(=C\c3ccco3)S2)cc1	Tau fibril ThT 10µM, Tau fluor counter inconclusive
COc1ccc(C(=O)CN2C(=O)N(c3cc(C)ccc3C)S(=O)(=O)c3ccccc32)cc1	Tau FP inhib inconclusive (no result: FBPA coupling cs)
COC(=O)C1=C(C)N(c2cc(C)cc(C)c2)/C(=C/c2ccc(O)cc2)C1=O	Tau fibril ThT 32µM, USP1 inh inconclusive
O=C(NCc1ccc(F)cc1)C(c1ccccc1)c1ccccc1	none (no result: Tau fibril ThT, Tau fluor counter, Tau FP inhib)
O=[N+]([O-])c1cc(C(F)(F)F)cc([N+](=O)[O-])c1NCCNC(=S)Nc1ccc(Cl)c(Cl)c1	Tau fibril ThT inconclusive, Tau fluor counter 5.6µM[quencher], Tau FP inhib inconclusive
COc1cc2c(cc1OC)C(C)N(C(=O)Cc1ccc(C(F)(F)F)cc1)CC2 (configuration not stated)	none (no result: Tau fibril ThT, Tau fluor counter, Tau FP inhib)
[O-][n+]1onc2c1CCC(=N/O)/C2=N\Nc1ccccc1	Tau fibril ThT 14µM, Tau fluor counter inconclusive, Tau FP inhib inconclusive (no result: USP1 inh)
c1coc(C2Nc3cccc4cccc(c34)N2)c1	Tau fibril ThT 11.2µM, Tau fluor counter 7.94µM[quencher], Tau FP inhib inconclusive (no result: USP1 inh)
Cc1ccccc1C1=CCN(c2ncc(NC(=O)c3ccc(Cl)cc3)cc2C(=O)O)CC1	Tau fibril ThT 14µM, USP1 inh inconclusive, Tau FP inhib inconclusive (no result: FBPA coupling cs)
FC(F)(F)c1cccc(NC(=S)Nc2ccc(Cl)c(Cl)c2)c1	Tau fibril ThT inconclusive, Tau fluor counter 18µM[quencher], Tau FP inhib 22µM
CN(C)C(=S)Nc1ccc2c(c1)OCO2	Tau fibril ThT inconclusive
Cn1cc(/C=C2\SC(=S)N(NC(=O)c3ccccc3)C2=O)c2ccccc21	Tau fibril ThT inconclusive, Tau FP inhib 25µM
CC(=O)c1cccc(OCC(=O)c2cc(C)n(-c3cc(C)on3)c2C)c1	FBPA coupling cs -34
C[C@H](NC(=O)N1CCc2nc(COc3ccccc3)c3c(c2C1)CO[C@@H](C)C3)c1ccccc1	none (no result: USP1 inh)
Cc1c(N/N=C(\C#N)C(=O)c2ccc(Cl)cc2)c(=O)n(-c2ccccc2)n1C	none
CNc1cccc2c1C(=O)c1ccccc1C2=O	Tau fibril ThT 8.9µM, Tau fluor counter inconclusive
Cc1c(Cc2ccccc2)sc(/N=C/c2ccc3ccccc3c2)c1C(N)=O	none
COc1cccc2[nH]c3c(N4CCCCC4)ncnc3c12	none
